PubChem BioAssay AID1159580 (chemical genetic matrix, 2015)
Where “and” joins values, the source holds several entries; their conditions need not be identical. Equal values may be shown once. The whole screen tested about 5,500 compounds, of which about 2,000 (36%) were called active. Roughly 18% stayed inconclusive and do not appear here. Cut-off read from the data, not from the text of the source: active = normalized growth mostly below about 0.91 (no sharp cut-off); inconclusive = no clear call, values can overlap the other calls; inactive = mostly above about 0.92. The list shows a part of the results.

Experiment: chemical genetic growth profiling, strain panel (AID 1159580);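 note: tested at 20 µM; growth read once vehicle control cultures reached saturation at 30 °C; 1 = growth at the plate median or of vehicle wells; lower values mean less growth of the strain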
Settings: S. cerevisiae deletion strains, growth OD

Measured: normalized growth

O=c1c(-c2ccc(O)cc2)coc2cc(O)cc(O)c12
inactive: locus YAL013W, strain DEP1, stronger effect = lower value 1.03 | locus YAL021C, strain ccr4, stronger effect = lower value 1.01 | locus YAL026C, strain drs2, stronger effect = lower value 1.02 | locus YAL030W, strain snc1, stronger effect = lower value 1.01 | locus YAL040C, strain CLN3, stronger effect = lower value 0.968 | locus YBL061C, strain skt5, stronger effect = lower value 1.01 | locus YBR009C, strain hhf1, stronger effect = lower value 1.01 | locus YBR021W, strain FUR4, stronger effect = lower value 1 | locus YBR023C, strain chs3, stronger effect = lower value 1.01 | locus YBR171W, strain sec66, stronger effect = lower value 1.01 | locus YBR229C, strain ROT2, stronger effect = lower value 1.02 | locus YBR231C, strain swc5, stronger effect = lower value 1.01 | locus YBR279W, strain paf1, stronger effect = lower value 1 | locus YCL011C, strain gbp2, stronger effect = lower value 1.01 | locus YCL016C, strain dcc1, stronger effect = lower value 1.01 | locus YCL029C, strain bik1, stronger effect = lower value 1.03 | locus YCL061C, strain MRC1 (second series), stronger effect = lower value 1 | locus YCL061C, strain MRC1, stronger effect = lower value 1 | locus YCL069W, strain vba3, stronger effect = lower value 1.02 | locus YCR088W, strain abp1, stronger effect = lower value 1.02 | locus YDL005C, strain med2, stronger effect = lower value 1 | locus YDL035C, strain GPR1, stronger effect = lower value 1.07 | locus YDL040C, strain nat1, stronger effect = lower value 1.01 | locus YDL074C, strain BRE1, stronger effect = lower value 1.14 | locus YDL101C, strain DUN1, stronger effect = lower value 1.03 | locus YDL185W, strain tfp1, stronger effect = lower value 1.02 | locus YDL192W, strain arf1, stronger effect = lower value 1.04 | locus YDR001C, strain nth1, stronger effect = lower value 1.01 | locus YDR069C, strain doa4, stronger effect = lower value 1.01 | locus YDR101C, strain arx1, stronger effect = lower value 1 | locus YDR137W, strain rgp1, stronger effect = lower value 0.983 | locus YDR150W, strain NUM1, stronger effect = lower value 0.996 | locus YDR159W, strain sac3, stronger effect = lower value 1.02 | locus YDR162C, strain NBP2, stronger effect = lower value 1.04 | locus YDR195W, strain ref2 1.03 | locus YDR297W, strain sur2, stronger effect = lower value 1.01 | locus YDR318W, strain mcm21, stronger effect = lower value 1.02 | locus YDR334W, strain swr1, stronger effect = lower value 0.989 | locus YDR335W, strain msn5, stronger effect = lower value 1.02 | locus YDR363W, strain ESC2, stronger effect = lower value 0.994 | locus YDR388W, stronger effect = lower value 1.03 | locus YDR392W, strain spt3, stronger effect = lower value 0.989 | locus YDR502C, strain sam2, stronger effect = lower value 1.02 | locus YEL003W, strain gim4, stronger effect = lower value 1.01 | locus YEL037C, strain rad23, stronger effect = lower value 1.01 | locus YEL061C, strain CIN8 (second series), stronger effect = lower value 1.01 | locus YER002W, strain NOP16, stronger effect = lower value 0.996 | locus YER015W, strain faa2, stronger effect = lower value 1.01 | locus YER016W, strain bim1, stronger effect = lower value 1.01 | locus YER110C, stronger effect = lower value 1.04 | locus YER111C, strain swi4, stronger effect = lower value 1.03 | locus YER155C, strain BEM2 (second series), stronger effect = lower value 1.02 | locus YER155C, strain BEM2, stronger effect = lower value 1.03 | locus YER167W, strain BCK2, stronger effect = lower value 1.03 | locus YFR010W, strain ubp6, stronger effect = lower value 0.995 | locus YGL078C, strain dbp3, stronger effect = lower value 1.03 | locus YGL086W, strain mad1, stronger effect = lower value 1.01 | locus YGL167C, strain pmr1, stronger effect = lower value 1.01 | locus YGL173C, strain kem1, stronger effect = lower value 1.01 | locus YGL227W, strain vid30, stronger effect = lower value 1.01 | locus YGL240W, strain doc1, stronger effect = lower value 1.01 | locus YGL248W, strain PDE1, stronger effect = lower value 1.07 | locus YGL253W, strain hxk2, stronger effect = lower value 1 | locus YGR078C, strain PAC10, stronger effect = lower value 1.06 | locus YGR135W, strain pre9, stronger effect = lower value 1.05 | locus YGR252W, strain gcn5, stronger effect = lower value 0.958 | locus YHR013C, strain ard1, stronger effect = lower value 1.03 | locus YHR027C, strain rpn1, stronger effect = lower value 1.01 | locus YHR030C, strain SLT2, stronger effect = lower value 0.984 and 1.04 | locus YHR079C, strain IRE1 (second series), stronger effect = lower value 1.02 | locus YHR079C, strain IRE1, stronger effect = lower value 1.01 | locus YHR094C, strain hxt1, stronger effect = lower value 1.04 | locus YHR129C, strain ARP1, stronger effect = lower value 1.05 | locus YHR142W, strain chs7, stronger effect = lower value 0.991 | locus YHR200W, strain rpn10, stronger effect = lower value 1.02 | locus YIL066C, strain RNR3, stronger effect = lower value 1.05 | locus YIL073C, strain SPO22, stronger effect = lower value 1.13 | locus YIL125W, strain kgd1, stronger effect = lower value 1.03 | locus YIR030C, strain dcg1, stronger effect = lower value 1.03 | locus YJL092W, strain hpr5, stronger effect = lower value 1.01 | locus YJL095W, strain BCK1 (second series), stronger effect = lower value 1.01 | locus YJL095W, strain BCK1, stronger effect = lower value 1.11 and 1.05 | locus YJL115W, strain asf1, stronger effect = lower value 0.999 | locus YJL129C, strain trk1, stronger effect = lower value 0.997 | locus YJL134W, strain LCB3, stronger effect = lower value 1.03 | locus YJL154C, strain vps35, stronger effect = lower value 1 | locus YJL164C, strain tpk1, stronger effect = lower value 0.95 | locus YJL166W, strain qcr8, stronger effect = lower value 1 | locus YJL168C, strain set2, stronger effect = lower value 1.03 | locus YJL187C, strain SWE1 (second series), stronger effect = lower value 1.05 | locus YJL187C, strain SWE1, stronger effect = lower value 1 | locus YJR066W, strain TOR1, stronger effect = lower value 0.999 | locus YKL009W, strain mrt4, stronger effect = lower value 1.04 | locus YKL068W, stronger effect = lower value 1 | locus YKL085W, strain MDH1 (second series), stronger effect = lower value 1.02 | locus YKL085W, strain MDH1, stronger effect = lower value 1.02 | locus YKL160W, strain elf1, stronger effect = lower value 1 | locus YKL190W, strain CNB1, stronger effect = lower value 1.02 | locus YKR001C, strain vps1, stronger effect = lower value 1.03 | locus YKR026C, strain gcn3, stronger effect = lower value 1.02 | locus YKR091W, strain srl3, stronger effect = lower value 1.01 | locus YLL001W, strain dnm1, stronger effect = lower value 1.02 | locus YLL026W, stronger effect = lower value 1.02 | locus YLL041C, strain sdh2, stronger effect = lower value 1 | locus YLR027C, strain aat2, stronger effect = lower value 1.01 | locus YLR039C, strain RIC1, stronger effect = lower value 1.21 | locus YLR058C, strain SHM2, stronger effect = lower value 1.05 | locus YLR102C, strain apc9, stronger effect = lower value 1.03 | locus YLR113W, strain HOG1, stronger effect = lower value 1.07 | locus YLR221C, strain rsa3, stronger effect = lower value 1 | locus YLR258W, strain gsy2, stronger effect = lower value 1.01 | locus YLR262C, strain YPT6 (second series), stronger effect = lower value 1.01 | locus YLR268W, strain sec22, stronger effect = lower value 1.03 | locus YLR320W, strain mms22, stronger effect = lower value 1 | locus YLR342W, strain FKS1, stronger effect = lower value 1.01 | locus YLR357W, strain rsc2, stronger effect = lower value 0.987 | locus YLR370C, strain arc18, stronger effect = lower value 1.01 | locus YLR371W, strain rom2, stronger effect = lower value 1.06 | locus YLR384C, strain iki3, stronger effect = lower value 1.02 | locus YLR418C, strain cdc73, stronger effect = lower value 1.05 | locus YML016C, strain PPZ1, stronger effect = lower value 1.03 | locus YML032C, strain rad52, stronger effect = lower value 1.02 | locus YML120C, strain ndi1, stronger effect = lower value 1.02 | locus YML124C, strain tub3, stronger effect = lower value 1.02 | locus YMR058W, strain fet3, stronger effect = lower value 1.01 | locus YMR078C, strain ctf18, stronger effect = lower value 1.03 | locus YMR125W, strain sto1, stronger effect = lower value 1.01 | locus YMR129W, stronger effect = lower value 1.01 | locus YMR205C, strain PFK2, stronger effect = lower value 1.02 | locus YMR223W, strain ubp8, stronger effect = lower value 1.03 | locus YMR231W, strain pep5, stronger effect = lower value 1 | locus YMR263W, strain SAP30, stronger effect = lower value 1.03 | locus YMR307W, strain GAS1, stronger effect = lower value 1.17 and 0.992 | locus YNL067W, strain RPL9B, stronger effect = lower value 1.03 | locus YNL071W, strain lat1, stronger effect = lower value 1.02 | locus YNL128W, strain TEP1, stronger effect = lower value 1.06 | locus YNL175C, strain NOP13, stronger effect = lower value 1.01 | locus YNL183C, strain NPR1, stronger effect = lower value 0.993 | locus YNL197C, strain WHI3, stronger effect = lower value 1.01 | locus YNL209W, strain ssb2, stronger effect = lower value 0.996 | locus YNL224C, strain SQS1, stronger effect = lower value 1 | locus YNL233W, strain BNI4, stronger effect = lower value 1.08 | locus YNL248C, strain rpa49, stronger effect = lower value 0.999 | locus YNL250W, strain rad50, stronger effect = lower value 1.04 | locus YNL271C, strain bni1, stronger effect = lower value 1.02 | locus YNL298W, strain CLA4, stronger effect = lower value 1.04 | locus YNL307C, strain MCK1, stronger effect = lower value 1.06 | locus YNL322C, strain KRE1 (second series), stronger effect = lower value 1.01 | locus YNL322C, strain KRE1, stronger effect = lower value 0.996 | locus YNR049C, strain mso1, stronger effect = lower value 1.01 | locus YNR052C, strain pop2, stronger effect = lower value 1.05 | locus YOL006C, strain TOP1, stronger effect = lower value 1.26 | locus YOL012C, strain htz1 0.919 | locus YOL147C, strain pex11, stronger effect = lower value 1.01 | locus YOR001W, strain rrp6, stronger effect = lower value 1.01 | locus YOR061W, strain CKA2, stronger effect = lower value 1.04 | locus YOR069W, strain VPS5, stronger effect = lower value 1.03 | locus YOR070C, strain gyp1, stronger effect = lower value 1 | locus YOR080W, strain dia2, stronger effect = lower value 1.01 | locus YOR083W, strain WHI5 (second series), stronger effect = lower value 1.03 | locus YOR083W, strain WHI5, stronger effect = lower value 0.997 | locus YOR106W, strain vam3, stronger effect = lower value 0.977 | locus YOR136W, strain idh2, stronger effect = lower value 1.03 | locus YOR144C, strain elg1, stronger effect = lower value 1.02 | locus YOR184W, strain ser1, stronger effect = lower value 1 | locus YOR231W, strain MKK1, stronger effect = lower value 1.04 | locus YOR265W, strain rbl2, stronger effect = lower value 1.01 | locus YOR270C, strain vph1, stronger effect = lower value 0.982 | locus YOR290C, strain snf2, stronger effect = lower value 0.989 | locus YOR316C, strain cot1, stronger effect = lower value 1.02 | locus YPL051W, strain arl3, stronger effect = lower value 0.989 | locus YPL055C, strain LGE1, stronger effect = lower value 1.08 and 1.02 | locus YPL078C, strain atp4, stronger effect = lower value 1.01 | locus YPL106C, strain sse1, stronger effect = lower value 1.02 | locus YPL240C, strain hsp82, stronger effect = lower value 0.992 | locus YPL241C, strain CIN2, stronger effect = lower value 1 | locus YPL256C, strain CLN2, stronger effect = lower value 1.05 | locus YPR119W, strain clb2, stronger effect = lower value 1.03 | locus YPR141C, strain kar3, stronger effect = lower value 1.02 | locus YPR163C, strain tif3, stronger effect = lower value 1.04 | locus YPR167C, strain met16, stronger effect = lower value 1.03 | strain wtn01, stronger effect = lower value 1.02
